# The source made the active and inactive calls. Unless noted, no rule for the calls is given here.
# Tests used:
# [1] = resazurin metabolic signal in HepG2 cells – cell-based, resazurin fluorescence, 24 h, PK04 Diversity Set, profiling panel (AID 1172); settings: HepG2 viability, higher = more signal
# [2] = budding yeast growth changes without added modifier – OD600, strain BY4716, 24 h, basal condition, primary screen (AID 1173); settings: S. cerevisiae BY4716 growth, OD600, 24 h; higher = more signal, called active from +8 up or from −8 down
# [3] = viability profiling in MM1S myeloma cells – cell-based, resazurin fluorescence, basal, 24 h, PK04 Diversity Set, profiling panel (AID 1174); settings: higher = more signal, called active from +8 up or from −8 down;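 also: MM1S multiple myeloma cell line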
# [4] = target: Dihydroorotate dehydrogenase (quinone), mitochondrial (Plasmodium falciparum (isolate 3D7)) (UniProt Q08210); experiment: inhibition of P. falciparum DHODH – biochemical, C-terminal His tag, absorbance 600 nm, primary screen (AID 1175); settings: PfDHODH enzyme, DCIP absorbance 600 nm; higher = more signal, called active from +8 up or from −8 down;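 also: recombinant parasite enzyme with a five histidine tag at its C terminus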
# [5] = inhibition of PAO1 biofilm formation – strain PAO1, LB-PBS medium, absorbance 600 nm, primary screen (AID 1176); settings: P. aeruginosa PAO1 growth/biofilm, A600, 12 h; higher = more signal
# [6] = growth modulation of vineyard yeast isolate – strain RM11-1a, OD600, basal, 24 h, primary screen (AID 1177);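 also: cultures grown under basal conditions with no added stressor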; settings: S. cerevisiae RM11-1a growth, OD600, 24 h; higher = more signal, called active from +8 up or from −8 down
# [7] = growth of efflux-deficient E. coli DRC39 – strain DRC39, OD650, 24 h, E. coli filamentation inducers, primary screen (AID 1178);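 also: growth measured as culture turbidity by optical density at 650 nm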; settings: E. coli DRC39 acrAB, higher = more signal, called active from +8 up or from −8 down
# [8] = growth of efflux-deficient E. coli DRC39 – strain DRC39, OD650, 48 h, E. coli filamentation inducers, primary screen (AID 1179);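 also: screen aims at cell division blockers that make cells filament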; settings: E. coli DRC39 delta-acrAB growth, higher = more signal, called active from +8 up or from −8 down
# [9] = viability profiling in RPMI8226 myeloma cells – cell-based, resazurin fluorescence, basal, 24 h, PK04 Diversity Set, profiling panel (AID 1180); settings: higher = more signal;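 also: RPMI8826 multiple myeloma cell line at 5000 cells per well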
# [10] = target: E3 ubiquitin-protein ligase XIAP (Homo sapiens) (UniProt P98170); experiment: small molecules binding XIAP protein – biophysical, small-molecule microarray, fluorescence 635 nm, primary screen (AID 1181); settings: higher = more signal;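 also: score merges 667 nm emission and signal to noise over triplicate slides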
# [11] = tested on: XIP peptide (Xip251-270) binding; experiment: XIP fragment 251-270 binding compounds – biochemical, small-molecule microarray, fluorescence 635/667 nm, 0.1 µg/mL protein, primary screen (AID 1182); settings: fluorescent protein binding, 635 nm, higher = more signal, called active from +8 up or from −8 down
# [12] = tested on: XIP peptide (Xip251-270); experiment: compounds binding XIP fragment 251-270 – biochemical, small-molecule microarray, fluorescence 635/667 nm, 0.5 µg/mL protein, primary screen (AID 1183); settings: fluorescence 635 nm, higher = more signal
# [13] = blood-stage malaria parasite viability loss – strain 3D7, DAPI fluorescence, 100 nL, primary screen (AID 1184);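 also: parasites grown inside human red blood cells in medium with human serum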; settings: P. falciparum 3D7 growth, 3 d, higher = more signal
# [14] = target: Homeobox protein Hox-A13 (Mus musculus) (UniProt Q62424); experiment: disruptors of Hoxa13 oligonucleotide interaction – biochemical, fluorescence polarization, labeled oligonucleotide, primary screen (AID 1185); settings: Hoxa13:DNA binding, 15 min, higher = more signal, called active from +8 up or from −8 down
# [15] = blockers of DNA damage checkpoint Chk1 activation – imaging, HeLa, hydroxyurea, phospho-Chk1 antibody, percent positive cells, primary screen (AID 1186); settings: hydroxyurea-induced phospho-Chk1 immunofluorescence imaging, higher = more signal
# [16] = blockers of DNA damage checkpoint Chk1 activation – imaging, HeLa, hydroxyurea, phospho-Chk1 nuclear intensity, primary screen (AID 1187); settings: hydroxyurea-induced phospho-Chk1 immunofluorescence imaging, higher = more signal
# E3 ubiquitin-protein ligase XIAP (Homo sapiens), sequence (P98170 whole entry, looked up, the tested form may be a part): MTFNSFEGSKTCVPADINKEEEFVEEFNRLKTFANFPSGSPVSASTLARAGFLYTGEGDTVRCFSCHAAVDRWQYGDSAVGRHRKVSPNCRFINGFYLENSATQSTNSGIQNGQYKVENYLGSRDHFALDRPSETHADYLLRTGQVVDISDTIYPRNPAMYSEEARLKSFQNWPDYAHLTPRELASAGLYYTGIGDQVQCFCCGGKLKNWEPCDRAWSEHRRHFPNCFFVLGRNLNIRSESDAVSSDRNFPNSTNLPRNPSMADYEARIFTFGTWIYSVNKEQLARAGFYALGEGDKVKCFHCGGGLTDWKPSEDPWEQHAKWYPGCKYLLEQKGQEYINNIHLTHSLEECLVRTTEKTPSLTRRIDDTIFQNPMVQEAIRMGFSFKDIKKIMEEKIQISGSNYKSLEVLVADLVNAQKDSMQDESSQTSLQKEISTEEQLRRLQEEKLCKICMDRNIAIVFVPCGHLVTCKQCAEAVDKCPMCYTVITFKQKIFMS
# Dihydroorotate dehydrogenase (quinone), mitochondrial (Plasmodium falciparum (isolate 3D7)), sequence (Q08210 whole entry, looked up): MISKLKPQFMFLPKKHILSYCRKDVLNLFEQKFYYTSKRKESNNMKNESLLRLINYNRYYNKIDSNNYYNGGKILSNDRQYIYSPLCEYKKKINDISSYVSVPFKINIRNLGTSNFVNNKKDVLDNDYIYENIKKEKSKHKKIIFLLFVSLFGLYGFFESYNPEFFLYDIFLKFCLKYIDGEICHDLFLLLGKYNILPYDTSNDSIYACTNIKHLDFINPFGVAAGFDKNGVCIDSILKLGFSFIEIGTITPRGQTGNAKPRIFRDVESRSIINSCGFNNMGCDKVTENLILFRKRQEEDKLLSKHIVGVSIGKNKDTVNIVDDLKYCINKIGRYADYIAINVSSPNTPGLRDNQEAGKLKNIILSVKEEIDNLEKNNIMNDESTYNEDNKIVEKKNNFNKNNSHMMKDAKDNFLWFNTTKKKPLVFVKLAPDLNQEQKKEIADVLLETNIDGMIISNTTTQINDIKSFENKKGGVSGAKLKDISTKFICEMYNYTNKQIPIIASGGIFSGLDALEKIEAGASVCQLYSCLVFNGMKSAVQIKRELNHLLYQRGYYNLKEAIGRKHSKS
# Homeobox protein Hox-A13 (Mus musculus), sequence (Q62424 whole entry, looked up): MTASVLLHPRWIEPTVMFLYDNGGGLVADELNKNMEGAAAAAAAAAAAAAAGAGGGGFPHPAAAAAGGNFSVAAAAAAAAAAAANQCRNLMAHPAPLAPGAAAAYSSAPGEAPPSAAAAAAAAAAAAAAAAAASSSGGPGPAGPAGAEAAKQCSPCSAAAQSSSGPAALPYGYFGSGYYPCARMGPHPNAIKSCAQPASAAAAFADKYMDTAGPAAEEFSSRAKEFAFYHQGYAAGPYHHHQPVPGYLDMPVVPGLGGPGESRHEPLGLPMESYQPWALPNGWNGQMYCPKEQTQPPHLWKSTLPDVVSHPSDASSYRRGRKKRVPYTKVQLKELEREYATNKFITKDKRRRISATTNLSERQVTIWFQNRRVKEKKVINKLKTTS
SMILES,z-score [1],z-score [2],z-score [3],composite z-score [4],z-score [5],z-score [6],z-score [7],z-score [8],z-score [9],composite z-score [10],composite z-score [11],composite z-score [12],z-score [13],z-score [14],z-score [15],z-score [16]
COCCCNC(=O)[C@]1(Cc2ccccc2)N=C(c2ccc(OCCCO)cc2)O[C@@H]1c1ccccc1,0.754,-0.706 (inactive),0.325 (inactive),-0.0882 (inactive),0.494 (inactive),-0.499 (inactive),0.156 (inactive),-1.11 (inactive),0.778,-0.0118,2.03 (inactive),0.825,-2.17,-4.76 (inactive),-0.117 (inactive),-0.0405 (inactive)
C=C(/C(=C/C[C@H](OC(=O)c1ccncc1)c1ccc(OCCO)cc1)c1cnc2ccccc2c1)C(C)C,0.145,-0.753 (inactive),-0.777 (inactive),-2.73 (inactive),0.85 (inactive),0.0942 (inactive),-1.05 (inactive),-1.02 (inactive),0.0076,0.13,0.782 (inactive),0.528,-2.84,-3.29 (inactive),0.118 (inactive),-0.0461 (inactive)
COC(=O)[C@]1(CO)N=C(c2ccc(OCCCO)cc2)O[C@@H]1c1ccccc1N=[N+]=[N-],-0.318,-0.114 (inactive),-0.198 (inactive),0.482 (inactive),0.205 (inactive),-0.709 (inactive),-0.131 (inactive),0.57 (inactive),-0.459,0.964,0.816 (inactive),0.812,-0.313,-6.14 (inactive),0.0389 (inactive),0.0674 (inactive)
[N-]=[N+]=Nc1ccccc1C[C@@]1(C(N)=O)N=C(c2ccc(OCCCO)cc2)O[C@@H]1c1ccccc1,-0.501,-1.86 (inactive),-0.6 (inactive),-0.684 (inactive),0.218 (inactive),-0.364 (inactive),0.289 (inactive),-1.01 (inactive),-0.652,-0.0344,0.353 (inactive),-0.649,-2.14,-4.43 (inactive),-0.332 (inactive),-0.449 (inactive)
C=C(/C(=C/C[C@H](OC(C)=O)c1ccc(OCCO)cc1)c1cnc2ccccc2c1)C(C)C,1.93,-1.34 (inactive),-0.97 (inactive),-5.53 (inactive),-0.092 (inactive),-0.705 (inactive),0.263 (inactive),-0.511 (inactive),-0.853,0.102,-0.18 (inactive),0.605,-2.99,-4.31 (inactive),-0.319 (inactive),-0.38 (inactive)
C=CC[C@]1(C(=O)NCc2ccccc2)N=C(c2ccc(OCCCO)cc2)O[C@H]1c1ccccc1,0.527,-0.127 (inactive),-0.223 (inactive),-0.649 (inactive),-0.193 (inactive),1.15 (inactive),0.0557 (inactive),-0.126 (inactive),-0.0458,-0.102,1.55 (inactive),0.776,-2.05,-6.34 (inactive),0.0635 (inactive),0.896 (inactive)
C=CCN1C(=O)[C@]2(O[C@H](CCn3cc(CCO)nn3)[C@@H]([Si](C)(C)c3ccc(OC)cc3)[C@@H]2C)c2cc(N3CCOC3=O)ccc21,-0.0584,-0.528 (inactive),-0.368 (inactive),-0.173 (inactive),0.614 (inactive),0.817 (inactive),-0.815 (inactive),-1.18 (inactive),-0.789,-0.124,0.0616 (inactive),0.57,-2.7,-5.66 (inactive),-0.203 (inactive),-0.5 (inactive)
CCOC(=O)C[C@H]1[C@H](OC(=O)c2cc3ccccc3oc2=O)[C@@H](NC(=O)c2ccc3ccccc3n2)c2cc(OCCCO)ccc2N1C(=O)c1ccccc1,-0.983,-2.08 (inactive),-0.668 (inactive),-1.97 (inactive),-0.754 (inactive),-0.0333 (inactive),-0.341 (inactive),-0.753 (inactive),-0.599,0.217,0.26 (inactive),-0.224,-2.07,-0.763 (inactive),0.22 (inactive),0.249 (inactive)
COC(=O)[C@@]1(Cc2ccccc2)[C@H]2c3cc(C(=O)N4CCCC4)n(Cc4ccccn4)c3C[C@H]2CN1C(=O)c1ccccc1,-1.17,1.32 (inactive),-1.45 (inactive),0.553 (inactive),1.79 (inactive),0.957 (inactive),-0.452 (inactive),-0.551 (inactive),-2.32,0.0737,0.766 (inactive),0.91,-1.5,-6.05 (inactive),-0.161 (inactive),-0.295 (inactive)
O=C1O[C@@H](c2ccccc2)[C@@H](c2ccccc2)N2[C@@H](c3ccccc3OCCO)[C@]3(C(=O)Nc4ccc(C#CCCO)cc43)[C@@H](C(=O)O)[C@H]12,-0.307,-1.28 (inactive),0.649 (inactive),-2.05 (inactive),-0.681 (inactive),-0.282 (inactive),0.0701 (inactive),-0.781 (inactive),0.183,0.32,0.106 (inactive),0.842,-1.69,-5.33 (inactive),0.722 (inactive),0.803 (inactive)
